From PubChem BioAssay AID1650 (Southern Research Specialized Biocontainment Screening …, 2009)
Potency and affinity values are given separately. Active and inactive are the calls of the source. Where a call stands in place of a potency, no number is given. No rule for the calls is given here.

assay: mammalian cell viability reduction – secondary assay, cytotoxicity control for West Nile virus antiviral project, dose response (AID 1650); conditions: Mammalian host cell viability, cytotoxicity counter-screen; series mostly up to 10 µM

| Structure (SMILES) | outcome |
| --- | --- |
| Cc1cc(N2CCN(C)CC2)nc2ccc(NC(=S)N3CCN(c4ccccn4)CC3)cc12 | inactive |
| COc1cc2nc(N3CCN(C(=O)C4COc5ccccc5O4)CC3)nc(N)c2cc1OC (stereo not given) | inactive |
| CC(=O)Nc1ccccc1N(CC(O)Cn1c2ccccc2c2ccccc21)S(=O)(=O)c1ccc(C)cc1 (stereo not given) | inactive |
| CCN(CC)CCNC(=O)C1CCN(S(=O)(=O)c2c(C)noc2/C=C/c2ccccc2F)CC1 | inactive |
| CN1/C(=C\C(=S)NC(=O)c2cccc(Br)c2)C(C)(C)c2ccccc21 | inactive |
| COc1ccc(C2c3[nH]c4ccccc4c3CCN2C(=O)c2ccccc2C(C)=O)c(F)c1 (stereo not given) | inactive |
| CCCN(CCC)CCCNC(=S)Nc1ccc2nc(N3CCCC3)cc(C)c2c1 | inactive |
| CCN(CC)CCCNC(=S)N1CCN(c2nc(-c3ccccc3)cs2)CC1 | inactive |
| CCc1ccc(NC(=O)CSc2nc3ccccc3c(=O)n2CCCC(=O)NCCCN2CCOCC2)cc1 | inactive |
| C/C(=N\Nc1nnc(-c2ccccc2)c(-c2ccccc2)n1)c1cccc([N+](=O)[O-])c1 | inactive |
| CCN(CC)CCCNc1oc(-c2cccc(Cl)c2)nc1C#N | inactive |
| CCOC(=O)c1c(CN2CCN(CCO)CC2)n(-c2ccccc2)c2cc(Br)c(O)cc12 | inactive |
| CCOC(=O)N1CCC(N2C(=O)c3ccccc3C2Nc2cc(C)cc(C)c2)CC1 (stereo not given) | inactive |
| CC(C)(C)c1ccc(-c2nnc(SCC(=O)Nc3sc4c(c3C#N)CCCC4)o2)cc1 | inactive |
| CN1CCN(c2ccc(S(=O)(=O)N3CCCCC3)cc2NC(=O)c2ccc3ccccc3c2)CC1 | inactive |
| N#Cc1c(N)nc2c3c(sc(=N)c2c1N)NC(=O)CC3c1ccccc1Cl (stereo not given) | inactive |
| CCN(CC)CCCNC(=O)c1sc2nc(-c3ccc(F)cc3)cn2c1C | inactive |
| COc1ccc(N2C(=O)C(C)(C)C2c2c(O)ccc3ccccc23)cc1 (stereo not given) | inactive |
| COc1ccc([C@@H]2[C@@H]3C(=O)N(C(C)(C)C)C(=O)[C@@H]3[C@]3(Cc4ccccc4)C(=O)N(c4ccc(Br)cc4)C(=O)N23)cc1 | inactive |
| Cc1cc(N2CCCC2)nc2ccc(NC(=S)NCCCN3CCC(C)CC3)cc12 | inactive |

| Structure (SMILES) | outcome |
| --- | --- |
| CN1CCN(NC(=O)c2cc(-c3ccc(Cl)s3)nc3ccccc23)CC1 | inactive |
| CN1CCN(c2nc(Nc3cccc(C(F)(F)F)c3)nc(N3CCOCC3)n2)CC1 | inactive |
| CCN(CC)S(=O)(=O)c1ccc2c(c1)c(=O)c(C(=O)NCCOC)cn2C | inactive |
| COc1c(O)ccc2c1CN1CCc3cc4c(cc3C1C2)OCO4 (stereo not given) | inactive |
| O=C(COC(=O)CN1C(=O)c2ccccc2C1=O)Nc1ccc(S(=O)(=O)N2CCCC2)cc1 | inactive |
| COc1cc2cc(CN(CCc3ccccc3C)C(=S)NCCCN(C)C)c(=O)[nH]c2cc1OC | inactive |
| CN1CCN(CC(=O)Nc2c(C(=O)c3ccccc3)oc3ccccc23)CC1 | inactive |
| CN1C2CCC1/C(=C\c1ccccc1)C(=O)/C2=C\c1ccccc1 | inactive |
| CCCCOc1ccc(C(=O)N/N=C/c2ccc(OCCN3CCCCC3)c(OC)c2)cc1 | inactive |
| Cc1ccc(OCC(O)Cn2c(=N)n(CCN3CCCCC3)c3ccccc32)cc1 (stereo not given) | inactive |
| CCOC(=O)C1(Cc2cccc(OC)c2)CCCN(C(=O)c2ccccc2C)C1 (stereo not given) | inactive |
| O=C(/C=C/c1cccnc1)c1ccc(O)cc1 | inactive |
| CC12CC3(C)CC(C)(C1)CC(C(=O)NCC(=O)O)(C2)C3 | inactive |
| CN(C)CCCNc1ncnc2c1c(-c1ccccc1)cn2-c1ccccc1 | inactive |
| CCN(CC)S(=O)(=O)c1ccc(NC(=O)Cn2cnc3ccccc3c2=O)cc1 | inactive |
| Cc1c(NC(=O)COC(=O)c2cc(-c3ccc(-c4ccccc4)cc3)nc3ccccc23)c(=O)n(-c2ccccc2)n1C | inactive |
| CCOc1cc(/C=N/N=C(\N)c2nonc2N)cc(Br)c1OCc1cccc2ccccc12 | inactive |
| COc1ccc(Nc2nc3ccccc3nc2C)cc1 | inactive |
| O=[N+]([O-])c1ccc(Cl)c(/C=N/n2c(C3CCCCC3)n[nH]c2=S)c1 | inactive |
| Cc1cccc2cc(CN(CCCN(C)C)C(=S)NCCc3ccccc3)c(=O)[nH]c12 | inactive |
